Experimental data as given in PubChem BioAssay AID2551 (National Center for Advancing Translational Sciences (NCATS), 2010).
The campaign covered roughly 310,000 compounds. About 17,000 (5.5%) were called active. Inconclusive results (about 11%) are left out. Calls follow the shape of the dose curve; as a rule, active = well fitted inhibition curve with a large enough effect; inconclusive = small, poorly fitted or top-dose-only effect, or effect the other way; inactive = no such curve, though single readings can be large or run the other way. For the sample, actives were picked, then their nearest neighbours and some compounds at random.

molecular target: Nuclear receptor ROR-gamma (Mus musculus) (UniProt P51450); assay: qHTS for inhibitors of ROR gamma transcriptional activity; conditions: Drosophila S2 Gal4-RORgamma UAS-luciferase reporter, 20 h; series mostly up to 53.6 µM; also: nearly all actives have a fitted effect of over 60% in size
Sequence (P51450 whole entry, looked up, the tested form may be a part): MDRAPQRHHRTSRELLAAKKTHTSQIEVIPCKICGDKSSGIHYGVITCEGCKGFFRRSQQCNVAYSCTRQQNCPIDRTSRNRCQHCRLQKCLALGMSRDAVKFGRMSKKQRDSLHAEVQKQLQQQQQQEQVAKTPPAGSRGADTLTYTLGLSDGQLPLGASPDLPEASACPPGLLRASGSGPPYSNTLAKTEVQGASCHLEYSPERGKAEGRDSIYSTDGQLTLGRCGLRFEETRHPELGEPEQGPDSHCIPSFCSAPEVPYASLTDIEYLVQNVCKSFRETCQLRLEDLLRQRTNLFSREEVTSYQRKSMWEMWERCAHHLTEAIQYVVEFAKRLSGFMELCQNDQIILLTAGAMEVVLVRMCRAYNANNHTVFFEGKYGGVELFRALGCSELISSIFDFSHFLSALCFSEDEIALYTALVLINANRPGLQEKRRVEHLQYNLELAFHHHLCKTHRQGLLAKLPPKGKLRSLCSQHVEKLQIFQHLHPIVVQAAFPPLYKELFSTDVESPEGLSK
From the text: NIH Molecular Libraries Probe Production Network [MLPCN] NIH Chemical Genomics Center [NCGC] MLPCN Grant: R03 DA026211-01 Assay Provider: Dan Littman, New York University Assay Overview: The retinoic acid-related orphan receptor (ROR) gamma is a transcription factor that has a central role in the differentiation of Th17 cells, a subset of T helper cells that secrete the inflammatory cytokines IL-17, IL-17F, and IL-22. Th17 cells have been implicated in graft versus host disease, autoimmune disease and asthma. ROR gamma is induced in naive T helper cells in the presence of TGF-beta combined with IL-6, IL-21, or IL-23, and thereafter directs the expression of the Th17 lineage cytokines. To study the mechanism of action of ROR gamma, an insect cell-based assay was screened. This Drosophila Schneider cell line was stably transfected with two vectors: a gene expressing a fusion of the Gal4 DNA binding domain and ROR gamma transactivation domain under the control of the metallothionine promoter and a Photinus luciferase reporter regulated by the Gal4 binding site enhancer, UAS. […] Small molecule inhibitors of ROR gamma activity are detected by a decrease in luciferase reporter activity.
Assay Protocol Summary: For screening, 600 cells in 4 uL/well were dispensed into white solid 1536-well plates (Grenier) using a solenoid-based dispenser. Following transfer of 23 nL compound or DMSO vehicle by a pin tool, the plates were incubated 1 hr at ambient temperature, and 1 uL/well copper sulfate (700 uM final concentration) was added. The plates were centrifuged 15 s at 1000 RPM and incubated 20 hr at ambient temperature. After addition of 1.5 uL Photinus luciferase detection reagent, the plates were incubated 10 min at ambient temperature and then read by an ViewLux (Perkin Elmer) to detect luminescence. Keywords: NIH Roadmap, MLPCN, MLI, MLSMR, qHTS, NCGC, qHTS, nuclear hormone receptor, retinoic acid-related orphan receptor, ROR gamma
% is scaled to controls: 0 for no effect and ±100 for the full control effect; potency is read from the fitted curve at half-maximal effect.

Potency, inactive:
COc1ccc(/C=N/NC(=O)c2ccc(Cl)cc2)cc1COC(C)=O
COc1cc2c(cc1/C=C1/NC(=O)N(c3ccccc3)C1=O)OCO2
O=C(NCc1ccc(Cl)cc1)NCc1ccc(Cl)cc1
O=C(NC(=S)Nc1ccc(Cl)c(C(=O)O)c1)c1cncc(Br)c1
C=CCOC(=O)C1=C(C)OC(N)=C(C#N)C1c1ccc(F)cc1 (centres undefined)
CC1CCN(CC(O)COc2ccc(C(=O)c3ccccc3)cc2)CC1 (centres undefined)
CCOc1cc2[nH]c(=S)n(Cc3ccc(C(=O)NCCOC)cc3)c(=O)c2cc1OCC
CC1(C(=O)O)CCC(C(=O)Nc2ccc(Cl)c(Cl)c2)C1(C)C (centres undefined)
O=C(NNC(=S)Nc1ccccc1)c1cccc(S(=O)(=O)N2CCOCC2)c1
Cc1noc(NS(=O)(=O)c2ccc(N/C=C/C(=O)c3ccccc3)cc2)c1C
COc1ccc(S(=O)(=O)Nc2ccccc2C(=O)N2CCCC2)cc1C
O=C(NCCOCc1ccc(Cl)cc1)c1ncn[nH]1
Cc1ccc(S(=O)(=O)Oc2ccc(/C=N/NC(=O)c3ccncc3)cc2)cc1
COCCn1c(SCC(=O)Nc2nc(C)cs2)nnc1C(C)C
O=c1[nH]c2ccc(S(=O)(=O)N3CCCC3)cc2[nH]1
CC1CCN(c2ccc(C(=O)Nc3nnc(C4CC4)s3)cc2[N+](=O)[O-])CC1
CNC(=O)C1CCN(S(=O)(=O)c2c(C)noc2/C=C/c2cccc(C)c2)CC1
CCOc1ccccc1-c1nc(CN2CCC(C(=O)N3CCOCC3)CC2)c(C)o1
COC(=O)C1=C(C)OC(N)=C(C#N)C1c1cc(OC)ccc1OC (centres undefined)
N#CC1=C(N)Oc2[nH]c(=S)[nH]c(=O)c2C12C(=O)Nc1ccccc12 (centres undefined)
Cc1cccc(NS(=O)(=O)c2ccc(C(=O)NCC(C)(C)N3CCOCC3)cc2)c1C
COc1ccc(S(=O)(=O)NCCc2cc3ccc(C)c(C)c3[nH]c2=O)cc1
CN1CCN(Cc2nc3cc(NC(=O)COc4ccc([N+](=O)[O-])cc4)ccc3n2C)CC1
COC(=O)NNC1=CC(=O)CC(C)(C)C1
CC(=O)c1cccc(NC(=O)CN2C(=O)c3cccnc3Oc3ccc(Cl)cc32)c1
O=C(N/N=C/c1ccc2c(c1)OCO2)c1ccc(Cn2cc([N+](=O)[O-])cn2)o1
CCOC(=O)C1CCCN(C(=O)/C=C/c2ccc(OC)cc2)C1 (centres undefined)
COc1ccc2nc(NC(=O)NC3CCCCC3)sc2c1
NS(=O)(=O)c1cccc(NC(=O)CSc2nc3ccccc3n2-c2ccccc2)c1
NC(=O)CSc1c[nH]c2ccccc12
CN(C(=O)C1CCN(c2ncnc3c2nc2n3CCCCC2)CC1)C1CCCCC1
O=C(NC1CCN(Cc2ccccc2)CC1)c1c(F)cccc1F
CCC(C)N(C)C1CCN(C(=S)Nc2ccc(OC)cc2)CC1 (centres undefined)
CCOC(=O)c1c(C)c(C(=O)NCCc2ccc(S(N)(=O)=O)cc2)c(C)n1CC
O=C(CNC(=O)c1ccc(Br)o1)NCC1CCCO1 (centres undefined)
CC(C)CCn1cnc2c1c(=O)n(CC(=O)NC(N)=O)c(=O)n2Cc1ccccc1
COc1ccc(-c2nnc(SCC(=O)c3cccs3)o2)c(OC)c1
CC(C)CCn1c(=O)c2c(nc3n2CCCN3Cc2ccccc2)n(C)c1=O
CN(C(=O)CN1C(=O)/C(=C/c2ccc(Cl)cc2)SC1=S)C1CCS(=O)(=O)C1 (centres undefined)
Cc1oc(-c2ccccc2F)nc1CS(=O)CC(=O)NCCN1CCCCC1C (centres undefined)
COc1ccc(CCNC(=O)CS(=O)(=O)Cc2nc(-c3ccc(C)cc3)oc2C)cc1OC
CCOC(=O)CNc1nc(Cl)nc(Nc2ccccc2)n1
CCC(C)(C)NC(=O)C(c1ccc(OC)cc1)N(C(=O)CCC(=O)Nc1cc(C)on1)c1ccc(OC)cc1OC (centres undefined)
Cc1nc([N+](=O)[O-])cn1CC(=O)Nc1ccc(Cl)cc1
Cc1ccc(N2C(=O)CN=C2Nc2nc(C)cc(C)n2)cc1
CCOC(=O)c1c(-c2cccc(C)c2)csc1NC(=O)c1c(-c2ccccc2)noc1C
Cc1ccc(NC(=O)C/C(N)=N/O)cc1Cl
O=C(Nc1ccccc1Cl)Nc1cccc2cccnc12

Potency, active:
Oc1ccc(Br)cc1/C=N/Nc1ccccn1 5.62 µM
COc1ccc(-c2nc(CS(=O)CC(=O)NCc3cccnc3)c(C)o2)cc1OC (centres undefined) 11.2 µM
Cc1ccc(SC(CC(=O)c2ccc(C(C)(C)C)cc2)C(=O)O)cc1 (centres undefined) 1.41 µM
Cc1csc(-c2coc3cc(O[C@@H]4O[C@H](CO)[C@@H](O)[C@@H](O)[C@H]4O)ccc3c2=O)n1 3.16 µM
Cc1cc(C(=O)CCl)c(C)n1CC1COc2ccccc2O1 (centres undefined) 10 µM
CC(C)n1c(O)c(N=Nc2ccccn2)c2ccccc21 8.91 µM
COC(=O)c1c(C)[nH]c(C(=O)/C=C/c2ccc(Cl)cc2)c1C 0.282 µM
CC(C)n1c(=S)[nH]c2cc(C(F)(F)F)ccc21 0.891 µM
CC(C)=N/N=C1/NC(=O)C(Cc2ccccc2)S1 (centres undefined) 2.51 µM
Oc1c(Cl)cc(Cl)c(Cl)c1Cc1c(O)c(Cl)cc(Cl)c1Cl 5.62 µM
Oc1ccccc1/C=N/n1c(-c2cccs2)n[nH]c1=S 10 µM
COCCN(CCOC)S(=O)(=O)c1ccc(/C(O)=C(\C#N)c2nc3ccccc3[nH]2)cc1 12.6 µM
O=C(N/N=C/c1ccc(OCc2ccccc2)cc1)c1ccc(O)cc1 8.91 µM
CC(C)CNC(=S)NC(=O)c1ccc(Cl)cc1 3.98 µM
COCCCNC(=S)N(Cc1ccccc1)Cc1ccc(F)cc1 15.8 µM

Activity change, negative = inhibition, inactive:
N#CC1=C(SCc2ccccc2)NC(=O)C(C#N)C12CCCC2 (centres undefined) 26.7% [at 0.365 µM]
